# Measured values reported in PubChem BioAssay (NCI).
# The panel holds about 83,000 compounds, 20% with a hit somewhere; the sample as a whole holds those more often.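 Each cell line was grown in a 96-well plate and treated with one concentration of compound for 48 hours. Values below 10 were considered active.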 Values without a mark were called inactive. The source made the active and inactive calls.
# Key:
# Assay in all cases: NCI-60 one-dose screen, 48 h (100 = growth as untreated, 0 = no growth, -100 = all killed)
# Settings in all cases: 10 µM unless noted
# [1] = system: DU-145 prostate
# [2] = system: K-562 leukemia
# [3] = system: MALME-3M melanoma
# [4] = system: MDA-MB-231 breast
# [5] = system: RXF 393 renal
# [6] = system: SF-268 CNS
# [7] = system: SF-539 CNS
# [8] = system: UACC-257 melanoma
# [9] = system: M14 melanoma
# [10] = system: HCT-15 colon
# [11] = system: HT29 colon
# [12] = system: SNB-75 CNS
# [13] = system: SNB-19 CNS
# [14] = system: U251 CNS
# [15] = system: PC-3 prostate
# [16] = system: SK-MEL-5 melanoma
# [17] = system: UACC-62 melanoma
# [18] = system: LOX IMVI melanoma
# [19] = system: SK-MEL-28 melanoma
# [20] = system: SF-295 CNS
SMILES,growth [1],growth [2],growth [3],growth [4],growth [5],growth [6],growth [7],growth [8],growth [9],growth [10],growth [11],growth [12],growth [13],growth [14],growth [15],growth [16],growth [17],growth [18],growth [19],growth [20]
COC(=O)[C@H](Cc1cn(C)cn1)NC(=O)[C@H](Cc1ccccc1)NC(=O)Nc1cc(C(F)(F)F)cc(C(F)(F)F)c1,-99.7% [100 µM] (active),-60.2% [100 µM] (active),-86.3% [100 µM] (active),-90.8% [100 µM] (active),-84.3% [100 µM] (active),-94.8% [100 µM] (active),-94% [100 µM] (active),-96.6% [100 µM] (active),-90.9% [100 µM] (active),-77.3% [100 µM] (active),-82.4% [100 µM] (active),-98.2% [100 µM] (active),-95.9% [100 µM] (active),-95.6% [100 µM] (active),-95.6% [100 µM] (active),-97.1% [100 µM] (active),-97.4% [100 µM] (active),-84.7% [100 µM] (active),-96.6% [100 µM] (active),
O=C1Nc2ccc(Cl)cc2[C@@](C#CC2CC2)(C(F)(F)F)O1,104%,67.3%,93.4%,86.5%,,117%,104%,79.9%,86.2%,82.9%,86.6%,114%,103%,92%,92.9%,78%,70%,85.5%,109%,82%
CC(=O)c1ccc(NS(=O)(=O)c2ccc([N+](=O)[O-])cc2)cc1,111%,82.1%,115%,88.9%,104%,104%,97.8%,105%,107%,95.2%,108%,97.7%,87.9%,103%,93.1%,96.9%,75.1%,98.8%,123%,
COc1cc(NC(C)CCCN)c2nc(C)ccc2c1Oc1ccc(F)cc1 (configuration not stated),99.9%,35.9%,71.7%,61.5%,69.3%,80.7%,87.5%,65.7%,62.3%,71.2%,,64.6%,78.8%,73.2%,63.9%,86.2%,81.9%,51%,97.8%,
CCCCCc1c(C)[nH]c(/C=C2\N=C(c3ccc[nH]3)C=C2Oc2ccc(Cl)cc2)c1C,3.42% [100 µM] (active),0.896% [100 µM] (active),-59.3% [100 µM] (active),-38.7% [100 µM] (active),-2.91% [100 µM] (active),-72.6% [100 µM] (active),,-25.4% [100 µM] (active),-88.5% [100 µM] (active),-26.6% [100 µM] (active),0.582% [100 µM] (active),-40% [100 µM] (active),-32.9% [100 µM] (active),-94.9% [100 µM] (active),5.67% [100 µM] (active),-90% [100 µM] (active),-83.2% [100 µM] (active),-69.2% [100 µM] (active),-52.4% [100 µM] (active),-72.9% [100 µM] (active)
COC(=O)[C@H](CCCCNC(=O)OCc1ccccc1)NC(=O)[C@@H](NC(=O)Nc1cc(C(F)(F)F)cc(C(F)(F)F)c1)C(C)C,-82.2% [100 µM] (active),-18.9% [100 µM] (active),-61.4% [100 µM] (active),-87.8% [100 µM] (active),-90.8% [100 µM] (active),-85% [100 µM] (active),,-78.5% [100 µM] (active),-75.6% [100 µM] (active),,-60.8% [100 µM] (active),-88.7% [100 µM] (active),28% [100 µM],-88% [100 µM] (active),-83.9% [100 µM] (active),-43.4% [100 µM] (active),-83.6% [100 µM] (active),-83.3% [100 µM] (active),-86.3% [100 µM] (active),-65.5% [100 µM] (active)
O=C1NC(=O)/C(=C\c2ccco2)S1,112%,111%,101%,89.5%,106%,99.4%,103%,108%,104%,100%,114%,97.7%,101%,101%,101%,99.9%,91.7%,91.5%,113%,
COc1cccc(C=Nc2cc(C(C)C)c(O)cc2C)c1O,114%,107%,106%,88.9%,104%,92.1%,91.7%,111%,106%,96%,103%,88.3%,93.2%,96%,92.8%,104%,91.9%,94.8%,116%,
CSc1nc(-c2ccc(O)cc2O)c2c(=O)[nH]c(Nc3ccc(S(=O)(=O)Nc4nc(C)cc(C)n4)cc3)nc2n1,95.1%,99.4%,79.8%,100%,115%,101%,108%,124%,,104%,113%,73.1%,96.1%,100%,88%,109%,92.7%,99%,97.8%,
CNc1nc(NC2CCCC2)nc(Sc2ccc(OC)cc2)n1,26.5% [100 µM],9.58% [100 µM] (active),-11.9% [100 µM] (active),-30.9% [100 µM] (active),32% [100 µM],25.7% [100 µM],49.2% [100 µM],31.4% [100 µM],16.7% [100 µM],,3.05% [100 µM] (active),48.9% [100 µM],40.4% [100 µM],25.8% [100 µM],-7.58% [100 µM] (active),11.6% [100 µM],25.1% [100 µM],22.4% [100 µM],46.4% [100 µM],
O=c1c2ccccc2c2nccn2c2cc(Cl)ccc12,98.1%,57.7%,159%,126%,,91.9%,94.2%,66.5%,110%,129%,83.8%,73.3%,119%,105%,72.5%,72.6%,129%,95.4%,96.8%,85.5%
CC(C)CNc1nc(N=[N+]=[N-])nc(NCC(C)C)n1,80.1% [100 µM],33.5% [100 µM],72.7% [100 µM],48.5% [100 µM],70.8% [100 µM],63.3% [100 µM],,62.7% [100 µM],57.7% [100 µM],54% [100 µM],60.4% [100 µM],37.3% [100 µM],54.8% [100 µM],61.9% [100 µM],23.3% [100 µM],54.6% [100 µM],59.1% [100 µM],72.6% [100 µM],76.9% [100 µM],36.5% [100 µM]
CCCn1c(N)c(C(=O)CNc2ccc(I)cc2)c(=O)[nH]c1=O,57.3%,43.5%,80.7%,67.5%,,46.1%,57.5%,72.1%,56.2%,22.7%,41.7%,81.8%,88.7%,28.8%,60.9%,60.2%,37.1%,18.7%,51.7%,54.2%
CC1Cc2ccccc2N1C(=O)c1ccc(C(=O)c2ccccc2)cc1 (configuration not stated),79.7%,85.6%,73%,91.3%,,92.1%,96.3%,30.1%,83.5%,86%,89.4%,94.3%,90.5%,63.5%,97%,74.2%,73.6%,83%,99.5%,84%
